Our source for the outcome and AC50 values is PubChem BioAssay (EPA / NIEHS).

The source made the active and inactive calls. The calls were made as follows: active = hit-call score of the fitted dose curve at least 0.9, where 1 is the maximum; inactive = score below 0.9.

Read-out in the assay: Vascular cell adhesion molecule 1 (VCAM1), VCAM1 (gene 7412)
Briefly: BSK_4H_VCAM1: BioMAP Diversity Plus: 4H Assay for Vascular cell adhesion molecule 1 (VCAM1) Biomarker Activity (AID 2283033). Conditions: primary human endothelial cells (HUVEC); actives raise or lower the signal. On the procedure:
BSK_4H is a cell-based, multiplexed-readout assay that uses umbilical vein endothelium, a human vascular primary cell, with measurements taken at 24 hours after chemical dosing in a 96-well plate.BSK_4H_VCAM1 is an assay component measured in the BSK_4H assay. It measures VCAM-1 antibody related to regulation of gene expression using ELISA technology.Data from the assay component BSK_4H_VCAM1 was analyzed into 1 assay endpoint. This assay endpoint, BSK_4H_VCAM1, was analyzed with bidirectional fitting relative to DMSO as the negative control and baseline of activity. Using a type of binding reporter, gain or loss-of-signal activity can be used to understand changes in the signaling as they relate to the gene VCAM1. Furthermore, this assay endpoint can be referred to as a primary readout, because this assay has produced multiple assay endpoints where this one serves a signaling function. To generalize the intended target to other relatable targets, this assay endpoint is annotated to the cell adhesion molecules intended target family, where the subfamily is Immunoglobulin CAM.
The levels of cell surface (or secreted, indicated by the prefix "s") biomarker endpoints were measured by ELISA. Overt cytotoxicity to cells in confluent adherent cultures (all systems other than the BT system) was assessed by measuring total protein levels using sulforhodamine B (SRB) staining in parallel cultures at the time of biomarker measurements, indicated as SRB endpoints. For proliferation assays for adherent cell types, individual cell types are cultured at sub-confluence and relative cell numbers quantified by SRB staining at time points optimized for each system (48 h: 3C and CASM3C systems; 72 h: BT and HDF3CGF systems; 96 h: SAg system). SRB was performed by staining cells with 0.1% SRB after fixation with 10% TCA and reading wells at 560 nm.Viability and proliferation of PBMC (T cells) was quantified by Alamar Blue reduction for the SAg and BT systems. For PBMC viability (referred to as PBMC Cytotoxicity within the assay endpoint names), cells were plated (75,000/well in a 96-well plate) and then chemical samples added for 1 h before addition of activators, SEB and TSST-1 (20 ng/mL final concentration each). Cells were incubated for 90 h. Then, Alamar Blue (20 uL/well) (Invitrogen, Cat DAL1100) was added for 6 h, and the plates were read with a fluorescence microplate reader at 546/580 nm (excitation/emission). For PBMC proliferation, cells were plated and activated as above but incubated for only 16 h prior to addition of Alamar Blue. Plates were read after 6 h.
Turning to `Oc1cc(Cl)c(Cl)cc1Cl`, the result was inactive.
Turning to `CCCCCCCCCCCCN(C)C`, the result was inactive.
As for `CCOP(=S)(OCC)OP(=S)(OCC)OCC`, the half-maximal activity concentration (AC50) was 33 µM (active).
On to `COCC(=O)N(c1c(C)cccc1C)[C@H](C)C(=O)OC`, for which the outcome was inactive.
Still for that read-out and setting: in the case of `O=C(O)C1(c2ccc3c(c2)OC[C@H](Cc2ccc(-c4ccccc4)cc2)[C@H]3O)CCCC1` it was “inactive”.
With `CC(C)O.CC(C)O.OCCN(CCO)CCO.OCCN(CCO)CCO.[Ti]`, the outcome was inactive.
The same measure, in the same setting: in the case of `Clc1cccc(Cl)c1` it was “inactive”; in that of `OCCCCO`, “inactive”; in that of `CC1(C)[C@H](C(=O)O[C@H](C#N)c2cccc(Oc3ccccc3)c2)[C@@H]1/C=C(\Cl)C(F)(F)F`, “inactive”.
On the same count and under the same terms, in the case of `CCOP(=O)(OCC)SCCSCC` it was “inactive”.
Still for that read-out and setting: then `Nc1ccc(N)cc1`, with “inactive”; and `C[C@]12CC[C@@H](O)C[C@@H]1CC[C@@H]1[C@@H]2CC[C@]2(C)C(=O)CC[C@@H]12`, with “inactive”.
Turning to `CC(C)=CC1C(C(=O)OCc2cccc(Oc3ccccc3)c2)C1(C)C` (stereo not given), the result was inactive.
Still for that read-out and setting: then `Cc1c([N+](=O)[O-])c(C)c([N+](=O)[O-])c(C(C)(C)C)c1[N+](=O)[O-]`, with “inactive”; and `O=C(Cc1ccccc1)OCCc1ccccc1`, with “inactive”.
On the same count and under the same terms, in the case of `O=C(N[C@H]1CN2CCC1CC2)c1ccc2c(c1)OCCO2` it was “inactive”.
Turning to `O=c1oc2ccccc2c(O)c1C(CC(O)c1ccc(-c2ccc(Br)cc2)cc1)c1ccccc1` (stereo not given), the AC50 was 13.9 µM (active).
On the same count and under the same terms, then `CCOC(=O)CCN(SN(C)C(=O)Oc1cccc2c1OC(C)(C)C2)C(C)C`, with 31 µM (active); and `N#CCCC(Br)(C#N)CBr` (stereo not given), with 7.87 µM (active).
For `CCOC(=O)C(SP(=S)(OC)OC)c1ccccc1` (stereo not given), the concentration at half-maximal activity (AC50) was 27.1 µM (active).
Same read-out and setting: then `Oc1c(Br)cc(Br)cc1Br`, with 20 µM (active).
Regarding `CC(C)(C)c1cc([N+](=O)[O-])cc(C(C)(C)C)c1O`, the result was inactive.
On the same count and under the same terms, in the case of `Clc1cccc(Cl)c1Cl` it was “inactive”; in that of `Cc1ccc(OP(=O)(Oc2ccc(C)cc2C)Oc2ccc(C)cc2C)c(C)c1`, “inactive”.
Turning to `Cc1cc(C(C)(C)c2ccc(O)c(C)c2)ccc1O`, the AC50 is 16.8 µM (active).
`Cc1ccccc1OP(=O)(Oc1ccccc1C)Oc1ccccc1C`: the AC50 was 7.84 µM (active).
Turning to `NC(=O)CCl`, the outcome was inactive.
As for `C#CCOC(=O)/C=C(C)/C=C/CC(C)CCCC(C)C` (stereo not given), the concentration at half-maximal activity (AC50) was 26.4 µM (active).
The same measure, in the same setting: then `OC(Cc1ccccc1Cl)(Cn1[nH]cnc1=S)C1(Cl)CC1` (stereo not given), with 20 µM (active).
As to `CCOP(=S)(OCC)SCS(=O)(=O)C(C)(C)C`, the result was inactive.
Take `CCOC(=O)CC(=O)CCl`: the AC50 was 20 µM (active).
As to `O=[N+]([O-])c1cccc2ccccc12`, the outcome was inactive.
The same measure, in the same setting: in the case of `CCN(CC)C(=O)C(Cl)=C(C)OP(=O)(OC)OC` it was “inactive”; in that of `O=[N+]([O-])c1ccc(Nc2ccccc2)cc1`, “inactive”.
Turning to `CCCCN(CCCC)C(=S)[S-].CCCCN(CCCC)C(=S)[S-].[Ni+2]`, the outcome was inactive.
The same measure, in the same setting: in the case of `O=C(CCl)NCO` it was “inactive”; in that of `Cc1cc(C)cc(C)c1`, “inactive”.
Turning to `Oc1cccc(-c2ccccc2)c1`, the half-maximal activity concentration (AC50) is 36.9 µM (active).
For `COc1ccccc1N`, the result was inactive.
Turning to `CC(C)N(C(=O)CCl)c1ccccc1`, the concentration at half-maximal activity (AC50) was 20 µM (active).
